Measured values from PubChem BioAssay.
Where “and” joins values, the source holds several entries; their conditions need not be identical. Equal values may be shown once. Calls of active or inactive are those of the source. Rule as the data show it, unless noted: active = inhibition above about 80%; inactive = the rest.

Assays:
[1] = target: 6-phosphogluconate dehydrogenase, decarboxylating (Homo sapiens) (UniProt P52209); assay: 6PGD enzyme inhibitors, primary screen, biochemical, human, recombinant enzyme, NADPH absorbance (AID 1159550;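 active = at least 20% inhibition of 6-phosphogluconate dehydrogenase activity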); conditions: recombinant 6PGD, NADPH absorbance 341 nm; at 10 µM; stronger effect = higher value
[2] = target: NAD(+) hydrolase SARM1 (Homo sapiens) (UniProt Q6SZW1); assay: SARM1 TIR NADase inhibitors, cell lysate, NAD-Glo luminescence (AID 1508614;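 active = compound whose remaining NAD level is above about 45 nM, limit read from the data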;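 also: higher remaining NAD means stronger inhibition of SARM1 NADase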); conditions: SAM-TIR HEK293T lysate NADase, at 1 µM, stronger effect = higher value
[3] = target: Mitogen-activated protein kinase 7 (Homo sapiens) (UniProt Q13164); assay: ERK5 transactivation activators in reporter cells, primary screen, cell-based, HTS (AID 1508626;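 active = luciferase signal above three times the same-plate solvent-only control wells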;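 also: luciferase driven by Gal4-ERK5 fusion binding five Gal4 sites before minimal TATA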); conditions: HeLa Gal4-ERK5 transactivation, 18 h, at 5 µM, stronger effect = higher value
[4] = sensitizers of A549 cells to miR-34 induction, primary screen, imaging, A549 dox-inducible miR-34, nuclei and caspase counts (AID 1347080;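 active = compounds whose cell count with miR-34 switched on is under 0.7 times the count with it off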); conditions: A549 miR-34 inducible, Hoechst nuclei count, 48 h
[5] = viability rescue of complex I mutant cybrids, primary screen, cell-based, galactose medium, ATP luminescence (AID 1645843;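 active = z-score of at least 1.8 in each of two replicates, scored against plate mean and spread of sample wells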;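 also: positive z means more ATP and so rescue of galactose-driven cybrid death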); conditions: complex I mutant cybrid cells, 72 h, stronger effect = higher value
[6] = LFS_MB_P medulloblastoma growth inhibition, cell-based, chromothripsis tumors, cisplatin or BGB combos (AID 1671449); conditions: LFS_MB_P medulloblastoma cells;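 also: cells exposed for 96 hours; 0% = vehicle DMSO and 100% = killing by high DMSO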
[7] = HDN33 neuroblastoma growth inhibition, cell-based, chromothripsis tumors, cisplatin or BGB combos (AID 1671450); conditions: HDN33 neuroblastoma cells, stronger effect = higher value;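 also: cells exposed to compound for four days; 0% = vehicle DMSO and 100% = cell killing by high DMSO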
[8] = ICB984 medulloblastoma cell growth inhibition, synergistic combos for chromothripsis tumors, cisplatin or BGB combos (AID 1671451; call rule not given here;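 also: cells exposed for 96 hours before readout; 0% = vehicle DMSO and 100% = killing by high DMSO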); conditions: ICB984 medulloblastoma cells, drug combinations, stronger effect = higher value
[9] = LFS_MB_1R medulloblastoma cell growth inhibition, synergistic combos for chromothripsis tumors, cisplatin or BGB combos (AID 1671452); conditions: LFS_MB_1R medulloblastoma cells, stronger effect = higher value;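 also: cells exposed for 96 hours before readout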
[10] = HTB85 osteosarcoma cell growth inhibition, synergistic combos for chromothripsis tumors, BGB or cisplatin IC20 combos (AID 1671453); conditions: HTB85 osteosarcoma cells, drug combinations, stronger effect = higher value;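 also: cells exposed for 96 hours before readout; 0% = vehicle DMSO and 100% = high DMSO killing control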
[11] = MDA-MB-436 breast carcinoma cell growth inhibition, synergistic combos for chromothripsis tumors, BGB or cisplatin combos (AID 1671458; call rule not given here;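 also: cells exposed for 96 hours; 0% = vehicle DMSO and 100% = killing by high DMSO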); conditions: MDA-MB-436 breast carcinoma growth inhibition, drug combinations, stronger effect = higher value
[12] = growth inhibition of BT084 medulloblastoma cells, cell-based, ICGC_MB145, cisplatin and BGB IC40 combos (AID 1671461); conditions: drug combinations, stronger effect = higher value;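 also: cells exposed to drugs for 96 hours; 0% = vehicle DMSO and 100% = high DMSO full killing control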
[13] = growth inhibition of RCMB18 medulloblastoma cells, cell-based, cisplatin and BGB IC40 combos (AID 1671462); conditions: stronger effect = higher value;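 also: cells exposed to compound for four days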
[14] = growth inhibition of CRL1545 osteosarcoma cells, cell-based, cisplatin and BGB IC20 combos (AID 1671464); conditions: stronger effect = higher value;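 also: cells exposed to compound for 96 hours before readout; 0% = vehicle DMSO and 100% = high DMSO killing control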
[15] = hESC survival regulators, cell-based (AID 493140; call rule not given here;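 also: cells exposed to compounds for four days before counting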); conditions: human embryonic stem cell survival screen; stronger effect = higher value
[16] = liver-stage malaria parasite growth inhibition, primary screen, cell-based, HepG2, luciferase luminescence, HepG2 viability (AID 624349; in the data active = parasite load remaining mostly below about 12%, no sharp cut-off; inactive = mostly above about 10%;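 also: 100% = mean of DMSO negative control wells on the same plate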); conditions: P. berghei liver stage in HepG2, luciferase luminescence, concentration not given here; parasite load remaining: stronger effect = lower value; viability: measured here: HepG2 viability without parasites
[17] = survival rescue of mitochondrial mutant cells in low glucose, primary screen, MELAS cybrids, Rieske KO mouse fibroblasts, CellTiter-Glo (AID 1508586;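 active = mean z-score across replicates of 1.96 or higher in either the MELAS or the Rieske mutant cell line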;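 also: z relative to plate mean and SD of compound and empty wells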)
[18] = stronger effect = lower value, cell number ratio, induced over uninduced
[19] = measured here: relative caspase fold change +Dox/-Dox
[20] = measured here: total cells with miR-34 induction, stronger effect = lower value
[21] = measured here: total cells without miR-34 induction
[22] = measured here: combination with BGB IC40, at 0.05 µM
[23] = measured here: with BGB IC20 combination, at 0.5 µM
[24] = measured here: with cisplatin IC20 combination, at 0.5 µM
[25] = measured here: combination with cisplatin, at 0.5 µM

Sequence of 6-phosphogluconate dehydrogenase, decarboxylating (Homo sapiens) (P52209 whole entry, looked up): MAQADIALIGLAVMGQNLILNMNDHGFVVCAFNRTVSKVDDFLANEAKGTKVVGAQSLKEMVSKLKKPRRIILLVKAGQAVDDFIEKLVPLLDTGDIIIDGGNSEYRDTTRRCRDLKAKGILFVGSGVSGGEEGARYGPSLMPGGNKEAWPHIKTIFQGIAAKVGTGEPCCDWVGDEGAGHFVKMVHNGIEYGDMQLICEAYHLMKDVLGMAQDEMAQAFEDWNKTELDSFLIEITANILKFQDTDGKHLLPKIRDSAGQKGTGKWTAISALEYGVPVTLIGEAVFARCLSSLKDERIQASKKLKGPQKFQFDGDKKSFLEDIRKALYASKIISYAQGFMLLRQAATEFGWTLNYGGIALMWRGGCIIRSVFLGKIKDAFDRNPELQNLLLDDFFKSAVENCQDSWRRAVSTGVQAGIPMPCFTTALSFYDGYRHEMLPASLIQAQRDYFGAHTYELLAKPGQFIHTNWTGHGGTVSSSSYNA
Sequence of Mitogen-activated protein kinase 7 (Homo sapiens) (Q13164 whole entry, looked up, the tested form may be a part): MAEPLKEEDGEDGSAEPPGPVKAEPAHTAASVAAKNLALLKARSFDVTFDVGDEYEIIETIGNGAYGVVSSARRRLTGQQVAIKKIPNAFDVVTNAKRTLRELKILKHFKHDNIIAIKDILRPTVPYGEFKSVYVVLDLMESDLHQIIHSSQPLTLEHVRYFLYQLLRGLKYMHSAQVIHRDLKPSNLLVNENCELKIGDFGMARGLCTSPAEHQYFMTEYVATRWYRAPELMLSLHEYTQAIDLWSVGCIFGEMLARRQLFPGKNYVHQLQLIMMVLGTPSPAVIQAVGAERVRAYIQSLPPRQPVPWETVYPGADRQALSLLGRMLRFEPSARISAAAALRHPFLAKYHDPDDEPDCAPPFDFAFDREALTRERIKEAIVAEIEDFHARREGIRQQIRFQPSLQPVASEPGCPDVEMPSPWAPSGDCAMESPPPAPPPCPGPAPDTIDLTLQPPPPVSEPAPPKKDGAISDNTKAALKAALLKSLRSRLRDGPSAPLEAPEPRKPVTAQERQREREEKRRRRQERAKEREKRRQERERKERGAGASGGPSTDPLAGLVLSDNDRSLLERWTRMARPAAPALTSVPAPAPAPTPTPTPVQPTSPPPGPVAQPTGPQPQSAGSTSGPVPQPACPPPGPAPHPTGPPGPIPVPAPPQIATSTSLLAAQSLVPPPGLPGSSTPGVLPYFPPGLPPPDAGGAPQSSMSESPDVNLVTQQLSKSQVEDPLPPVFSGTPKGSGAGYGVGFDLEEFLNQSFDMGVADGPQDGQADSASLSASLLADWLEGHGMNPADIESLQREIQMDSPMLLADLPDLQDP
Sequence of NAD(+) hydrolase SARM1 (Homo sapiens) (Q6SZW1 whole entry, looked up, the tested form may be a part): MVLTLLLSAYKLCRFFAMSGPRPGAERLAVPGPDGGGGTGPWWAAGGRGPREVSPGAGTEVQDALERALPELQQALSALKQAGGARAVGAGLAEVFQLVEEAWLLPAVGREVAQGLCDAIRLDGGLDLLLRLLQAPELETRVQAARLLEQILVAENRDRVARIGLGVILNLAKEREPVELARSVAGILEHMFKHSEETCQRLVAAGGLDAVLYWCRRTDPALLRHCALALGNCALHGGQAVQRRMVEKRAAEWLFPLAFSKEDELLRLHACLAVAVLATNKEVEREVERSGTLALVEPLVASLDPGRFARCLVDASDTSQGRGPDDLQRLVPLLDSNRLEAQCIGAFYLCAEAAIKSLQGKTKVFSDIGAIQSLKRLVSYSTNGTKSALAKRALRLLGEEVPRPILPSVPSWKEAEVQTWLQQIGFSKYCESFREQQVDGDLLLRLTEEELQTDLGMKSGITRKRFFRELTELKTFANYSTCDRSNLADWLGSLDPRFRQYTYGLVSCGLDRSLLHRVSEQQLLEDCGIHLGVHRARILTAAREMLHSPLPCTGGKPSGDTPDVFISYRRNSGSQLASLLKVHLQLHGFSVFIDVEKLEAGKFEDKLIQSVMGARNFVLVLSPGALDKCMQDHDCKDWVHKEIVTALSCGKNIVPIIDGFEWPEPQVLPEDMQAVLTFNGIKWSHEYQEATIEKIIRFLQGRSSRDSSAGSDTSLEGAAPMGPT

With `NC[C@H]1O[C@H](O[C@H]2[C@H](O[C@@H]3O[C@H](CO)[C@@H](O)[C@H]3O)[C@@H](O)[C@H](N)C[C@@H]2N)[C@H](N)[C@@H](O)[C@@H]1O` the inhibition [1] was -2.01% (inactive), the remaining NAD [2] was 10 nM (inactive) and the luciferase signal [3] was 40 AU (inactive).

For `COc1cc(C2c3cc4c(cc3C(OC3OC5COC(C)OC5C(O)C3O)C3COC(=O)C23)OCO4)cc(OC)c1O` (centres undefined), the inhibition [1] was -3.12% (inactive), the fold change [4, 18] was 0.803 (inactive) and the fold change [4, 19] was 1.95. For the same molecule, the cell count [4, 20] was 3290, the cell count [4, 21] was 4090 and the z-score [5] was -1.39 (inactive). For the same molecule, the inhibition ([6]; at 0.5 µM, stronger effect = higher value) was -32.6% (inactive) and -17.8% (inactive), the inhibition ([6]; measured here: combination with BGB IC20, at 0.005 µM) was -28.8% and 2.01% and the inhibition ([6]; measured here: combination with BGB IC40, at 0.005 µM) was -24.3% and 13.4%. The inhibition [6, 22] was -29.9% and -0.69%, the inhibition ([6]; measured here: combination with cisplatin, at 0.5 µM, stronger effect = higher value) was -45.5% and -45.4% and the inhibition ([6]; measured here: combination with cisplatin, at 5 µM, stronger effect = higher value) was -34.4% and -6.98%. The inhibition ([7]; BGB combo, at 5 µM) was 47.6% and 64.8%, the inhibition ([7]; at 0.5 µM) was 15.7% (inactive) and 26.2% (inactive) and the inhibition ([7]; cisplatin combo, at 5 µM) was 44.6% and 49%. The inhibition [7, 23] was 15.9% and 28.5%, the inhibition [7, 24] was -1.85% and 5.29% and the inhibition ([7]; single agent, at 5 µM) was 68.9% and 70.5%. The inhibition ([8]; BGB IC20 combo, at 0.005 µM) was -20.6% and 5.1%, the inhibition ([8]; BGB IC40 combo, at 0.005 µM) was -32.2% and -0.661% and the inhibition ([8]; BGB IC40 combo, at 0.05 µM) was -74.4% and -28.1%. For the same molecule, the inhibition ([8]; at 0.5 µM) was -29.8% (inactive) and -8.32% (inactive), the inhibition ([8]; cisplatin combo, at 0.05 µM) was -80.7% and -31.6% and the inhibition ([8]; cisplatin combo, at 0.5 µM) was -45.1% and -7.65%. For the same molecule, the inhibition ([8]; cisplatin combo, at 5 µM) was -73.3% and -20.4%, the inhibition ([8]; measured here: 5 uM single agent, at 5 µM) was -13% and -19.7% and the inhibition ([9]; at 0.5 µM) was -24.1% (inactive) and -15.7% (inactive). For the same molecule, the inhibition [9, 22] was -34.7% and -15.9%, the inhibition [9, 25] was -23.9% and -48.9% and the inhibition ([9]; measured here: combination with cisplatin, at 5 µM) was -59.7% and -24.4%. For the same molecule, the inhibition ([10]; at 0.5 µM) was 3.37% (inactive) and 12.3% (inactive), the inhibition ([10]; measured here: with BGB IC20, at 0.5 µM) was -1.07% and 17.8% and the inhibition ([10]; measured here: with BGB IC20, at 5 µM) was 84.3% and 86%. The inhibition ([10]; measured here: with cisplatin IC20, at 0.5 µM) was -5.76% and 1.07%, the inhibition ([10]; measured here: with cisplatin IC20, at 5 µM) was 76.7% and 87% and the inhibition ([10]; single agent, at 5 µM) was 84.8% and 89.6%. For the same molecule, the inhibition ([11]; at 0.5 µM) was 19.1% (inactive) and 27.8% (inactive), the inhibition ([11]; measured here: BGB combination, at 0.5 µM) was 8.19% and 23.7% and the inhibition ([11]; measured here: BGB combination, at 5 µM) was 34% and 51.6%. For the same molecule, the inhibition ([11]; measured here: cisplatin combination, at 0.5 µM) was 17.4% and 18.9%, the inhibition ([11]; measured here: cisplatin combination, at 5 µM) was 53.5% and 66.5% and the inhibition ([12]; at 0.5 µM) was -29.6% (inactive) and -14.9% (inactive). The inhibition ([12]; cisplatin combination, at 0.5 µM) was -28.5% and -4.54%, the inhibition ([12]; cisplatin combination, at 5 µM) was 10.8% and 15.8% and the inhibition ([12]; measured here: BGB IC40 combination 0.05 uM, at 0.05 µM) was 35.1% and 9.21%. The inhibition ([12]; single agent, at 5 µM) was -17.9% and 3.25%, the inhibition ([13]; at 0.5 µM) was -14.2% (inactive) and -26.4% (inactive) and the inhibition ([13]; cisplatin combo, at 5 µM) was -20.2% and -20.5%. For the same molecule, the inhibition ([13]; measured here: BGB IC40 combination, at 0.05 µM) was -25.5% and -24.7%, the inhibition [13, 25] was -16.3% and -39.4% and the inhibition ([13]; single agent, at 5 µM) was -18.8% and -0.235%. For the same molecule, the inhibition ([14]; at 0.5 µM) was 27.6% (inactive) and 42.6% (inactive), the inhibition [14, 23] was 19.9% and 59.6% and the inhibition [14, 24] was 30.4% and 32.6%. The inhibition ([14]; single agent, at 0.05 µM) was -27% and -16.2% and the inhibition ([14]; single agent, at 5 µM) was 72.5% and 78.1%.

With `O=C(/C=C/c1ccc(O)c(O)c1)O[C@@H]1C[C@](O)(C(=O)O)C[C@@H](O)[C@H]1O` the survival [15] was 22.8 (inactive), the parasite load remaining [16] was 105% (inactive) and 63.3% (inactive) and the viability [16] was 94.7% and 73.7%. The inhibition [1] was -7.84% (inactive), the fold change [4, 18] was 0.882 (inactive) and 0.998 (inactive) and the fold change [4, 19] was 1.35 and 0.827. For the same molecule, the cell count [4, 20] was 9710 and 5820, the cell count [4, 21] was 11000 and 5830 and the luciferase signal [3] was 56 AU (inactive).

For `COc1ccc(-c2cc(=O)c3ccccc3o2)cc1`, the inhibition [1] was -3.26% (inactive) and the luciferase signal [3] was 112 AU (inactive).

With `CC(C)C[C@@H]1NC(=O)[C@H](CCCN)NC(=O)[C@H](C(C)C)NC(=O)[C@H](Cc2ccc(O)cc2)N[C@@H](CCC(=O)O)C(=O)N[C@@H](CC(N)=O)C(=O)[C@@H](Cc2ccccc2)NC(=O)[C@H](Cc2ccccc2)NC(=O)[C@@H]2CCCN2C(=O)[C@@H](Cc2ccccc2)NC1=O` the inhibition [1] was 2.66% (inactive) and the remaining NAD [2] was 10 nM (inactive).

In the case of `CN1[C@@H]2CC[C@H]1CC(OC(c1ccccc1)c1ccccc1)C2` (some centres undefined), the inhibition [1] is reported as 13.6% (inactive), the z-score ([17]; MELAS cybrid survival, CellTiter-Glo 48 h, stronger effect = higher value) is reported as -0.23 (inactive) and the z-score ([17]; Rieske KO mouse fibroblast survival, CellTiter-Glo 72 h) is reported as 0.0522. For the same molecule, the luciferase signal [3] was 52 AU (inactive).

With `C/C=C(/C)C(=O)O[C@@H]1c2c(ccc3ccc(=O)oc23)OC(C)(C)[C@@H]1OC(C)=O` the inhibition [1] was 4.61% (inactive) and the luciferase signal [3] was 56 AU (inactive).

With `CCCCC[C@@H](O)[C@H]1C(=O)O[C@H](C)[C@@H](O)/C=C/C=C/C=C/C=C/C=C(\C)[C@@H](O)C[C@H](O)C[C@H](O)C[C@H](O)C[C@H](O)C[C@H](O)C[C@@H]1O` the inhibition [1] was 6.12% (inactive), the fold change [4, 18] was 1.04 (inactive) and the fold change [4, 19] was 1.06. For the same molecule, the cell count [4, 20] was 6150, the cell count [4, 21] was 5900 and the luciferase signal [3] was 72 AU (inactive).
